Laboratory results: the supplement of paper PMC12669032

system: Akkermansia muciniphila; assay: growth AUC relative to DMSO control (median of replicates) (fraction); higher = more growth (less inhibition), active = hit call of the paper; details: 20 µM; 24 h
Outline: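 For each compound at 20 µM (1% DMSO), gut bacterial monocultures seeded at OD600 0.05 grew anaerobically in mGAM at 37 °C in round-bottom 96-well plates. Hourly OD600 readings over 24 h gave growth curves whose minimum OD was set to 0. Area under these curves was normalised to the plate median of solvent-only wells, or to row and column medians on the industrial chemical plate. Values are medians of three biological replicates grown on separate days.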

Structure (SMILES)	growth AUC
CCC(C)(c1ccc(O)cc1)c1ccc(O)cc1	0.984 (inactive)
C[n+]1ccc(-c2cc[n+](C)cc2)cc1.O.[Cl-].[Cl-]	0.705 (inactive)
C=CCC1=C(C)C(OC(=O)C2C(C=C(C)C)C2(C)C)CC1=O (mixture of isomers)	1.05 (inactive)
CCOP(=S)(OCC)SCS(=O)CC (stereo unspecified)	1.03 (inactive)
CC1=C(C(=O)Nc2ccccc2)SCCO1	0.979 (inactive)
CC(C)Nc1nc(Cl)nc(NC(C)C)n1	0.954 (inactive)
CNC(=O)Oc1cc(C)cc(C(C)C)c1	0.995 (inactive)
C=CCN(CC=C)C(=O)C(Cl)Cl	0.976 (inactive)
CCS(=O)Cc1ccccc1OC(=O)NC (stereo unspecified)	1.22 (inactive)
CNC1=C(c2cccc(C(F)(F)F)c2)C(=O)C(c2ccccc2)O1 (stereo unspecified)	0.993 (inactive)
CC/C(=N\OC/C=C/Cl)C1=C(O)CC(C2CCOCC2)CC1=O (stereo unspecified)	1.04 (inactive)
CC(COc1ccc(Oc2ccccc2)cc1)Oc1ccccn1 (stereo unspecified)	0.989 (inactive)
COCCOC(=O)C(C#N)(C(=O)c1ccccc1C(F)(F)F)c1ccc(C(C)(C)C)cc1 (stereo unspecified)	1.07 (inactive)
O=c1oc2ccccc2c(O)c1C1CC(c2ccc(OCc3ccc(C(F)(F)F)cc3)cc2)Cc2ccccc21 (mixture of isomers)	0.908 (inactive)
CN(C)C1CSSSC1.O=C(O)C(=O)O	0.941 (inactive)
OC(c1ccc(Cl)cc1)(c1ccc(Cl)cc1)C(Cl)(Cl)Cl	1.07 (inactive)
